TGFb inhibitor – TGF-b pathway inhibition; actives 1.2% (n = 410,000); Potency, µM (doses to about 46.1 µM), most hits filed as inhibitors; HepG2 CAGA-GFP TGF-b/SMAD3 reporter, GFP fluorescence, 18 h; TGF-beta stimulated, 500 pg/mL final; AID 588855; also: nearly all actives have a fitted effect of over 65% in size
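First, reporter cells (HEPG2 CAGA-GFP) rested 2 h at 37 degrees C. Next, compounds were pinned in and TGF-beta added to 500 pg/mL final. After 18 h, GFP was imaged per cell and summed per well.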
KB-3-1 cytotox – kills parental KB-3-1 adenocarcinoma cells | AID 1347075 | KB-3-1 viability, CellTiter-Glo ATP luminescence, 72 h | actives 1.4% (n = 400,000) | Potency, µM (titrated, usually from 46.1 µM), usual class: cytotoxic; also: nearly all actives have a fitted effect of over 60% in size
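Using CellTiter-Glo luminescence, growth of non-resistant KB-3-1 adenocarcinoma cells is assessed 72 h after pin-tool compound addition at 37 °C. Normalized responses across the concentration series yield fitted curves.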
HepG2 viability – counter-screen for TGF-b inhibitors: cytotoxicity in HepG2 cells | HepG2 CAGA-GFP viability, ATP luminescence, 18 h | Potency, µM (highest dose often 46.1 µM), most hits filed as cytotoxic | actives 0.76% (n = 410,000)
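HepG2 CAGA-GFP cells (1000/well, DMEM with 1% FBS) received compound, then TGF-beta at 500 pg/mL final, and were incubated 18 hours at 37 degrees C. Viability was read by CellTiter-Glo luminescence. Media-only wells were set as complete cell-killing and DMSO as no toxicity.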
HT1080 IDH1KD tx – HT-1080 IDH1 knockdown cell toxicity (counter line); Potency, µM (doses to about 46.1 µM), most hits filed as cytotoxic; HT-1080 IDH1 knockdown viability, ATP luminescence, 48 h; AID 686971; actives 2% (n = 360,000)
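Assay cells: HT-1080 with IDH1 knockdown, 750 per well, RPMI/5% FBS. Exposure: 48 h at 37 °C following 2 h pre-incubation. Read: CellTiter-Glo luminescence; fitted concentration-response, curve class assigned.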
HT1080NT lethal – kills 2HG-producing HT-1080-NT fibrosarcoma cells; HT-1080-NT fibrosarcoma viability, CellTiter-Glo ATP luminescence, 48 h; Potency, µM (doses to about 46.1 µM), most hits filed as cytotoxic; actives 1.6% (n = 360,000);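 also: NT is the 2HG producing partner of a matched IDH1 knockdown line; nearly all actives have a fitted effect of over 55% in size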
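HT-1080-NT fibrosarcoma cells (2HG-overproducing), 750 cells/well in RPMI with 5% FBS, dosed after 2 h and incubated 48 h at 37C. CellTiter-Glo luminescence normalized to DMSO and no-cell wells; concentration-response curves fitted and classed.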
KB-V1 MDR tox – KB-V1 MDR subline cytotoxicity | Potency, µM (titrated, usually from 46.1 µM), most hits filed as cytotoxic | actives 3.4% (n = 400,000) | KB-V1 MDR cells viability, CellTiter-Glo, 72 h | AID 1347076; also: nearly all actives have a fitted effect of over 60% in size
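Cytotoxicity via CellTiter-Glo luminescence after 72 h compound exposure at 37 degrees C. Cells: drug-selected KB-V1 line, DMEM phenol-red free plus 10% FBS. Compounds tested at multiple concentrations; normalized data fitted to concentration-effect curves.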
Numbers stand for hits; n = inactive; u = inconclusive; x = no result shown; ! = not confirmed by another sample; [ ] = remark or other dose. This is a sample that favours compounds with a hit; in the whole collection about 6.6% have one here. Calls follow the shape of the dose curve; as a rule, active = well fitted curve in the direction sought with a large enough effect; inconclusive = small, poorly fitted or top-dose-only effect, or another doubt; inactive = no such curve, though single readings can be large; an effect the other way counts as inactive or inconclusive.

SMILES	TGFb inhibitor	KB-3-1 cytotox	HepG2 viability	HT1080 IDH1KD tx	HT1080NT lethal	KB-V1 MDR tox
Cc1ccc(-c2c(C(=O)NCCc3ccccc3)oc(=O)c3ccccc23)cc1	u	x	n	x	x	x
Cc1ccc(C)c(C(=O)Cn2ncc(Cl)c(Cl)c2=O)c1	u	u	n	18µM	n	u
Cc1c(Cl)c([N+](=O)[O-])nn1CCCC(=O)Nc1cc(Oc2ccccc2)cc([N+](=O)[O-])c1	n	n	n	n	n	u
CCOC(=O)c1cc(-c2ccccc2)n(CCC(=O)NCCc2ccccc2)c1C	n	x	n	x	x	x
COc1ccc(-c2nn3c(-c4cccc(C)c4)nnc3s2)cc1OC	n	n	n	n	n	16µM
CC(C)CCOC(=O)C[N+](C)(C)CCOC1CC2CCC1(C)C2(C)C (centres undefined)	n	n	n	n	u	n
CS(=O)(=O)Nc1cccc(NC(=O)C2Cc3c(-c4ccco4)ccnc3O2)c1 (centres undefined)	n	u	n	u	18µM	n
COc1ccc(-c2cnc3c(NC(C)=O)cc(-c4ccccc4CN(C)C)cn23)cc1OC	n	n	n	u	u	n
COc1ccc(-c2cc(C(=O)OCC(=O)N3CCCCC3)c3ccccc3n2)cc1OC	n	n	n	n	n	3.7µM
COc1ccc(Cc2nnc(NC(=O)c3cccc([N+](=O)[O-])c3C)s2)cc1	n	n	n	n	n	21µM
Brc1ccc(OCCOCCOc2cccc3cccnc23)cc1	u	n	n	n	n	18µM
Cc1cccc(-n2nc(C(=O)c3ccco3)cc(-c3nc4ccccc4[nH]3)c2=N)c1	n	n	n	n	n	n
COc1ccc(-c2nc(CSCC(=O)N3CCN(c4ccc(OC)cc4)CC3)c(C)o2)cc1	u	x	n	x	x	x
O=C(Nc1cccc(F)c1)N(Cc1ccc(Cl)cc1)CC(O)C(F)(F)F (centres undefined)	u	u	n	u	20.6µM	u
CCn1ncc(Br)c1C(=O)Nc1ccccc1OC	n	13µM	n	n	n	11.6µM
CC1CCN(c2nc3c(c(=O)[nH]c(=O)n3C)n2CC(C)CSc2nnnn2-c2ccccc2)CC1 (centres undefined)	n	n	n	n	n	3.7µM
Clc1nc(NCc2ccco2)c2[nH]cnc2n1	n	n	n	x	x	n
CN(C1CCCCC1)S(=O)(=O)c1ccc(F)c(C(=O)Nc2ccc(C(F)(F)F)cc2)c1	u	u	n	x	x	n
COCCCNC(=O)CN1C(=O)COc2ccc(S(=O)(=O)N3CCCC3)cc21	n	n	n	x	x	n
Cc1cccc(Nc2c3c(nc4ncnn24)CCC3)c1	n	n	n	n	n	n
COc1ccc(C2OC(=O)CC2C(=O)NC2CCCCCC2)cc1OC (centres undefined)	n	n	n	u	n	13µM
CCOc1ccccc1CNC(=O)C1CCCN(c2nnc(C)c3c(C)n(-c4ccccc4)nc23)C1 (centres undefined)	u	u	n	18µM	21µM	u
CC(C)OCCCNC(=S)N1CCC(C(=O)c2ccc(Cl)cc2)CC1	u	n	n	u	n	8.2µM
COCC(=O)Nc1ccc(N2CCOCC2)c(S(=O)(=O)Nc2ccc(OC)cc2)c1	n	u	n	n	n	u
O=C(NCc1ccccc1)Nc1cccn(Cc2ccccc2F)c1=O	n	n	n	n	n	10.3µM
SMILES	TGFb inhibitor	KB-3-1 cytotox	HepG2 viability	HT1080 IDH1KD tx	HT1080NT lethal	KB-V1 MDR tox
N=c1c(S(=O)(=O)c2ccc(Br)cc2)cc2c(=O)n3ccccc3nc2n1Cc1ccco1	7.94µM	n	n	n	n	n
Cc1ccccc1CN1[C@@H](CC2CCCCC2)COCCS1(=O)=O	11.2µM	u	11.2µM!	n	n	u
CC(C)N(Cc1cn[nH]c1-c1ccc(-c2ccccc2)cc1)Cc1nccn1C	u	n	n	21µM	15µM	n
Cc1ccccc1CNC(=O)c1ccc(CS(=O)Cc2ccc(Cl)cc2)o1 (centres undefined)	u	x	n	x	x	x
CCCNC(=O)Nc1ccc2c(c1)N(C)C(=O)c1ccccc1S2	n	u	n	n	n	21µM
COc1ccc(OC)c(/C=C/c2c([N+](=O)[O-])c(=O)n(C)c(=O)n2C)c1	n	21µM	n	n	n	n
Cc1ccccc1NC(=O)CSc1nc2nccnc2c(=O)n1CCc1c[nH]c2ccccc12	u	x	n	x	x	x
Cc1c(Cl)cccc1NS(=O)(=O)c1cc2c(cc1F)NC(=O)CC2	x	n	x	x	x	n
COc1cccc(CNC(=O)c2ccc(-c3nc(CS(=O)(=O)c4ccccc4)c(C)o3)cc2)c1	n	n	n	x	x	u
O=C(CCn1c(SCC(=O)NCc2ccco2)nc2ccccc2c1=O)NCCc1ccccc1	n	n	n	n	n	20.6µM
CCCCn1c(CN2CCN(c3cccc(Cl)c3)CC2)nc2c1c(=O)[nH]c(=O)n2C	u	u	n	3.55µM	5.01µM	n
Cc1ccc(S(=O)(=O)N(C)c2ccccc2)cc1	n	n	n	n	n	n
CCCCn1c(SCc2nnc(-c3ccccc3)o2)nc2c1c(=O)n(C)c(=O)n2C	n	n	n	n	n	2.6µM
CCN(CC)S(=O)(=O)c1cc(NC(=O)C(C)OC(=O)c2[nH]c(C)c(C(C)=O)c2C)ccc1C (centres undefined)	u	u	n	n	n	20.6µM
O=C(CN1CCN(c2ccc(O)cc2)CC1)Nc1cc(S(=O)(=O)N2CCCCC2)ccc1Cl	n	n	n	n	u	8.2µM
Cc1ccc2c(c1)C(c1ccc(F)cc1)N(C(=O)COc1ccc(Cl)cc1Cl)CC(=O)N2 (centres undefined)	u	u	n	x	x	u
CC(C)c1ccc(C2c3c(-c4ccccc4O)n[nH]c3C(=O)N2CCc2ccccc2)cc1 (centres undefined)	n	x	n	x	x	x
CC(=O)C[n+]1cccc2cc(Cl)ccc21	n	n	n	x	x	n
CN(C)c1nc(NS(=O)(=O)c2ccc(Cl)cc2)nc(N(C)C)n1	n	n	n	n	n	13µM
O=c1c2cn[nH]c2nc(SCc2c(F)cccc2F)n1-c1ccc(Cl)cc1	16µM!	u	n	u	n	n
O=C(Nc1ccccc1C(=O)NCC1CCCO1)c1ccc(Cl)cc1Cl (centres undefined)	n	n	n	n	n	6.5µM
COc1ccc2nc(NC(=O)c3ccccc3C(=O)O)sc2c1	n	n	n	n	n	n
COCCCNC(=O)C[C@@H]1C[C@@]2(C(=O)OC)CC(C)(C)CC=C2N(Cc2cccc3ccccc23)C1=O	x	n	x	n	n	u
N#Cc1sc(NCc2cccc(Cl)c2)nc1Cl	u	n	n	u	23µM	u
CN1N=C(C(F)(F)F)CC1=O	n	n	n	n	n	n
COc1cccc(CN(C)Cc2cc(=O)oc3c(C)c(C)ccc23)c1	n	16µM	n	n	n	n

From PubChem
